# Columns and labels:
# Details in all cases: concentration: 1 μM, replicates: in singlicate; n = 1
# [1] = test system: CHEK1
# [2] = test system: CHEK2
# [3] = test system: CIT
# [4] = test system: CLK1
# [5] = test system: CLK2
# [6] = test system: CLK3
# [7] = test system: CLK4
# [8] = test system: CSF1R-autoinhibited
# [9] = test system: CSF1R
# [10] = test system: CSK
# [11] = test system: CSNK1A1L
# [12] = test system: CSNK1A1
# [13] = test system: CSNK1D
# [14] = test system: CSNK1E
# [15] = test system: CSNK1G1
# [16] = test system: CSNK1G2
# [17] = test system: CSNK1G3
# [18] = test system: CSNK2A1
# [19] = test system: CSNK2A2
# [20] = test system: T1, CTK
# T1 construct: gene MATK
# 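Also: KINOMEscan kinase panel screen.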
SMILES,%Inh [1],%Inh [2],%Inh [3],%Inh [4],%Inh [5],%Inh [6],%Inh [7],%Inh [8],%Inh [9],%Inh [10],%Inh [11],%Inh [12],%Inh [13],%Inh [14],%Inh [15],%Inh [16],%Inh [17],%Inh [18],%Inh [19],%Inh [20]
Fc1ccc(-c2ncn(CCCN3CCOCC3)c2-c2cccnc2)cc1 [SB-211743],0%,0%,0%,24%,0%,11%,2%,0%,0%,0%,0%,22%,4%,24%,0%,0%,17%,0%,0%,32%
Nc1nc(-c2ccc3c(N)n[nH]c3c2)cc(N2CCCC2)n1 [GSK2227430],9%,0%,0%,26%,1%,0%,36%,0%,2%,0%,0%,0%,0%,25%,0%,0%,19%,0%,4%,0%
COc1cc2c(cc1OCCN1CCN(C)CC1)ncc1c3ccc(C#N)cc3[nH]c21,83%,45%,99.2%,96.7%,86%,25%,92.6%,99.3%,49%,0%,0%,0%,18%,0%,0%,0%,0%,73%,95.2%,23%
O=C(NOCC1CC1)c1ccc(F)c(F)c1Nc1ccc(I)cc1Cl,0%,21%,0%,0%,3%,0%,0%,0%,0%,0%,0%,3%,0%,3%,0%,0%,0%,0%,18%,0%
Cc1ccc(C(=O)NCC(N)=O)cc1-n1c(C)cc(OCc2ccc(F)cc2F)c(Br)c1=O,17%,9%,8%,0%,0%,3%,12%,0%,16%,0%,26%,25%,19%,0%,22%,10%,8%,0%,0%,0%
COc1cc2c(cc1OC[C@@H](O)CO)ncc1c3ccc(C#N)cc3[nH]c21,7%,48%,94.8%,89%,88%,2%,89%,96.6%,44%,1%,0%,9%,0%,0%,0%,0%,0%,81%,93.9%,18%
NS(=O)(=O)c1cccc(-c2ccc3nccc(-c4cccc(S(N)(=O)=O)c4)c3c2)c1 [GW867253],0%,0%,0%,0%,25%,0%,1%,0%,0%,0%,0%,0%,0%,12%,0%,0%,0%,0%,22%,31%
Cc1nnc(-c2ccc3occ(-c4ccc(C(C)O)cc4)c3c2)o1 (centres unmarked),13%,15%,11%,31%,2%,6%,33%,6%,1%,3%,0%,14%,0%,7%,0%,9%,0%,25%,53%,0%
CCn1cnc2c(N)ncnc21 [GW345098],12%,0%,6%,30%,18%,69%,1%,0%,0%,0%,14%,28%,21%,55%,9%,0%,16%,12%,19%,51%
CCc1ccnc(/C=C/c2n[nH]c3cc(Sc4ccccc4C(=O)NC)ccc23)c1,0%,8%,0%,0%,0%,0%,0%,66%,99.9%,12%,0%,26%,8%,0%,0%,0%,0%,0%,0%,0%
